Screening results from PubChem.
Only some compounds are listed: those with a hit (about 4.8% of all), similar ones and a draw of the others.
SMARCA2 activ: SMARCA2 function activation, primary screen; MG213 cells, MMTV-luciferase reporter, dexamethasone, overnight; activation, % at 9.1 µM; 370,000 tested, 1% active; in the data active = activation above about 7.8%;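 also: 0% = vehicle wells and 100% = reference activator wells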
hgDAF12 agonist: agonists of H. glycines DAF-12 nuclear receptor | HEK293 GAL4-hgDAF12 UAS-luciferase reporter, agonist luminescence; normalized to butyrate control | activation, % at 6.8 µM | 370,000 tested, 1.8% active | AID 687014;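 active = activation above a cutoff set at the mean of all screened compounds plus 3 SD, cut at about 10% in these data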;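 also: 0% = DMSO wells and 100% = sodium butyrate wells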
ssDAF-12 act: activates DAF-12 receptor from parasite S. stercoralis | HEK293 ssDAF-12/GRIP1 lit1-tk-luc reporter, luminescence; % of 3 µM dafachronic acid response | activation, % at 6.8 µM | 370,000 tested, 1% active;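 active = activation above the mean over all tested compounds plus 3 SD, cut at about 0.9% in these data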;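 also: 0% = DMSO-only wells and 100% = 3 µM delta7-dafachronic acid wells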
DAX1 inh-1: DAX1 (NR0B1) inhibition, primary screen. HEK293T StAR-luciferase reporter, SF-1/DAX-1 repression relief. inhibition, % at 6.8 µM. 370,000 tested, 1.1% active;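 active = inhibition above the mean over all tested compounds plus 3 SD, cut at about 3.6% in these data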;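 also: 0% = DAX-1 cells with DMSO and 100% = cells lacking DAX-1 with DMSO; higher inhibition means more luminescence from relief of DAX-1 repression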
hcDAF12 agonist: H. contortus DAF-12 activation, primary screen | HEK293 hcDAF-12 lit1-tk-luc reporter, luminescence; 0% DMSO, 100% Δ7-dafachronic acid | activation, % at 6.8 µM | 370,000 tested, 1.4% active;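 active = activation above the mean of all tested compounds plus 3 SD, cut at about 5.5% in these data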;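 also: 100% = response to 3 µM Δ7-dafachronic acid high control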
DAX1 inh-2: inhibits human nuclear receptor DAX1 | P51843 | HEK293 Gal4-DAX1 luciferase reporter, luminescence | inhibition, % at 6.75 µM | 340,000 tested, 0.99% active | AID 504766;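 active = inhibition above the mean over all tested compounds plus 3 SD, cut at about 4.2% in these data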;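 also: 0% = DAX1-transfected cells with DMSO and 100% = empty-vector control cells with DMSO; inhibition shows as a rise in luminescence from relieved DAX1 repression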
Target sequence (P51843 207-470 limits assumed): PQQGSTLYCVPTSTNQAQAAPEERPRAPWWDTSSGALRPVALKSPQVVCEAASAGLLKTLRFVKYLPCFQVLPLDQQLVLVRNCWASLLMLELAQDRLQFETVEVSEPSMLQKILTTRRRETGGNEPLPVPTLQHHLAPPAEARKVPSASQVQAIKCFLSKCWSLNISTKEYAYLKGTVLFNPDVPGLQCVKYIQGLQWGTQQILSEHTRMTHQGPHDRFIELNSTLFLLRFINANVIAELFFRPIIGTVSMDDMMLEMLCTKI
Active calls of the source: *; / = not tested or not shown.

SMILES	SMARCA2 activ	hgDAF12 agonist	ssDAF-12 act	DAX1 inh-1	hcDAF12 agonist	DAX1 inh-2
CN1CCN(c2nc(-c3ccccc3Cl)nc3ccccc23)CC1	-2	4	-1	0	0	0
O=C1OCC2=C1C(c1ccccc1)CC(=O)N2c1ccc(F)cc1 (configuration not stated)	-5	12*	-1	1	-1	0
CC(=O)c1ccc(NC(=O)NNS(=O)(=O)c2ccc(F)cc2)cc1	-1	6	-1	1	2	0
COc1cccc(NC(=O)CN(C)C(=O)c2cc(S(=O)(=O)N3CCCCC3)ccc2Cl)c1	-2	-2	0	4.2*	-2	0
O=C(OCC(=O)N1CCN(c2ccccc2)CC1)c1cccc([N+](=O)[O-])c1	-2	0	-1	0	-1	-1
COC(=O)c1ccc2c(=O)n(CCCCCC(=O)NC3CCCCC3)c(=O)[nH]c2c1	-1	2	-1	2	5.8*	/
O=C(CCc1ccccc1)Oc1ccccc1[N+](=O)[O-]	-6	0	0	0	2	/
CC(=O)c1cc2c(=O)c3ccccc3oc2nc1C	0	0	-1	0	-1	0
O=C(N/N=C/c1cn(Cc2ccccc2)c2ccccc12)c1cccnc1	-6	-4	-2	-2	-4	-4
COCc1cc(C)c2c(N)c(C#N)sc2n1	7.9*	-1	-1	0	0	0
O=c1c2ccccc2nnn1CSc1nc2ccccc2c(=O)n1Cc1ccco1	-2	0	-1	-1	0	0
CCOC(=O)CSc1nc2cc(C)ccc2cc1C#N	4	11*	0	3	2	2
CCc1nc2nc(C)c(NS(=O)(=O)c3ccc(Br)s3)c(=O)n2[nH]1	-3	1	-1	0	-2	-1
C=C(CO)C1Cc2cc(C(C)=O)ccc2O1 (configuration not stated)	0	0	-1	-1	0	4.3*
COC(=O)[C@H](Cc1ccccc1)NS(=O)(=O)N[C@@H](Cc1ccccc1)C(=O)OC	0	-1	-2	0	1	0
COCCNC(=O)C(=O)NNC(=O)c1ccccc1OC	-3	3	1.5*	0	4	-1
O=C(NC(=S)NCCN1CCOCC1)c1cccc(Cl)c1	0	3	-1	0	-1	0
CCOc1ccc(-n2c(=O)[nH]c3sc4c(c3c2=O)CCCC4)cc1	-1	1	-1	0	0	7.8*
CN(C)CCCN(C(=O)c1cc(-c2cccs2)nc2ccccc12)c1nc2c(F)cccc2s1	-2	0	-1	4.1*	-1	1
CC(=O)N1c2ccccc2N=C(c2ccc(C(F)(F)F)cc2)C1C(=O)NC(C)C (configuration not stated)	-6	1	0	1	2	/
O=S(=O)(Nc1nc2ccccc2s1)c1cnc(Cl)c(Br)c1	-2	0	1.0*	1	5	2
CC(=O)Nc1cc(S(=O)(=O)Nc2cccc(C)c2)c(C)cc1C	1	-2	-2	-1	0	-1
CN(Cc1ccccc1)C(NC(=O)c1ccccc1)C(Cl)(Cl)Cl (configuration not stated)	-4	-1	-1	0	0	0
Cc1ccc(C(=O)Nc2ccc3nc(C)sc3c2)o1	3	11*	-1	4.0*	3	2
CCC(C)(C)NC(=O)C(c1ccc(OC)cc1)N(C(=O)CCC(=O)Nc1cc(C)on1)C1CC1 (configuration not stated)	-4	-2	-2	0	-2	-1
SMILES	SMARCA2 activ	hgDAF12 agonist	ssDAF-12 act	DAX1 inh-1	hcDAF12 agonist	DAX1 inh-2
O=C(NC(=S)Nc1cccnc1)c1cc2ccccc2o1	8	11*	0	2	2	1
Oc1ccc(Br)cc1-c1cc(-c2ccccc2F)[nH]n1	3	5	0	1	5.8*	0
CCn1cc(C2=NC(C)(C)CO2)c2ccccc21	0	1	-2	0	-1	0
CCOC(=O)N1CCN(C(=O)CSC2=NS(=O)(=O)c3cc(F)ccc3N2)CC1	-2	1	-1	0	2	4.8*
CCO[C@H]1OC(C(=O)O)=C[C@@H](C(C)(C)C)[C@@H]1CCCO	1	3	-1	0	-1	0
O=C1NN=COc2ccccc21	5	2	0	1	5.7*	-1
COc1ccc(-n2c(C)nc3cc(C(=O)NCCN4CCOCC4)ccc32)cc1	-1	0	-1	-1	-1	0
